{
  "source": "PubChem BioAssay (NCATS)",
  "note": "Inconclusive results are not listed. A number with no mark means an inactive call. Active and inactive are the calls of the source. Calls come from the whole dose curve. % is set by controls: 0 for no effect and ±100 for the full control effect.",
  "data": [
    {"target": "Atrial natriuretic peptide receptor 1 (Homo sapiens) (UniProt P16066)", "sequence (P16066 whole entry, looked up)": "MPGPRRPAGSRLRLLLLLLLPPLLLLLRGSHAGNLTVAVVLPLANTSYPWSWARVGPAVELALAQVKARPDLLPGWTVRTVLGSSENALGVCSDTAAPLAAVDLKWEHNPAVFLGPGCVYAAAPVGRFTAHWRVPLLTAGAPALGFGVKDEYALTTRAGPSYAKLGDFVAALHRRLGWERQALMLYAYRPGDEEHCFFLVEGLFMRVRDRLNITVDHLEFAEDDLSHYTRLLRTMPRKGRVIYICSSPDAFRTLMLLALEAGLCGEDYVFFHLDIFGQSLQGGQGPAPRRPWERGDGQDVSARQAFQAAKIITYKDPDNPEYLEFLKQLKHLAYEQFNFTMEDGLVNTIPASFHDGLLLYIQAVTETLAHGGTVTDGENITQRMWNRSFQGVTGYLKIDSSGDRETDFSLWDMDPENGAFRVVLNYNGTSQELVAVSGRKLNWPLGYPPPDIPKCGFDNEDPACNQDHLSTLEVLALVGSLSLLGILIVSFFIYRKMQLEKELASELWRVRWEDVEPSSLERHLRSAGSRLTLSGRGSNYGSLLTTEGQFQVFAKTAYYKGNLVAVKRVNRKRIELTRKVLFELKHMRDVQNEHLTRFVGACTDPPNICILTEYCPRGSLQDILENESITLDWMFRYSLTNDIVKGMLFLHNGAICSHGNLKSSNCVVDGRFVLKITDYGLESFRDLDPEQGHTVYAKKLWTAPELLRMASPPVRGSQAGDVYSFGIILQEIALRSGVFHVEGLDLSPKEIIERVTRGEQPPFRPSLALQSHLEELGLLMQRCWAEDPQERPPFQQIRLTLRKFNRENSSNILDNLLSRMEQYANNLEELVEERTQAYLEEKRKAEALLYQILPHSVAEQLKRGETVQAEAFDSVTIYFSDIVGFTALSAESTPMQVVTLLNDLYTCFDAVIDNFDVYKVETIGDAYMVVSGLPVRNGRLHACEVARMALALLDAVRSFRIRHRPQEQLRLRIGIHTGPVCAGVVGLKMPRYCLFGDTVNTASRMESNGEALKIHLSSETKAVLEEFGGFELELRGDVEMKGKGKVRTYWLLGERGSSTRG", "test": "Natriuretic polypeptide receptor (hNpr1) antagonism - Pilot CMLD screen (AID 1347052);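 note: HEK293 cells with hNpr1 stimulated by hNppA peptide at 0.1 nM; cGMP level read as GloSensor luciferase luminescence after agonist stimulation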", "details": "HEK293 hNpr1 GloSensor cGMP luminescence, ANP-stimulated; series mostly up to 9.22 µM; activity change, negative = inhibition: at the top concentration", "units": {"activity change, negative = inhibition": "%"}, "values": [
      {"smiles": "CC(C)=CCCC(C)=CCON=C1C[C@@H](O)[C@@H](O)[C@@H]2[C@H]3C(=O)N(C[C@@H]4CCCO4)C(=O)[C@@H]3CC[C@@H]12", "activity change, negative = inhibition": 9.58},
      {"smiles": "C=CCN1C(=O)CC[C@@]23C1=NC(C(=O)OC)=C(C(=O)OC)[C@@H]2N(CC#CC)c1ccccc13", "activity change, negative = inhibition": -10.8},
      {"smiles": "CC(C)=CCCC(C)=CCN1C(=O)[C@]2(OCCC=C[C@H]2C)c2ccccc21", "activity change, negative = inhibition": 10.4},
      {"smiles": "COc1ccc2c(c1)C(=O)[C@H](OC(=O)N[C@H]1CCCc3ccccc31)[C@@H](c1ccc(OC)c(Br)c1)O2", "activity change, negative = inhibition": -2.46},
      {"smiles": "COC(=O)CCCC1=CC2=CC(=O)C(C)(OC(=O)c3cccs3)C(=O)C2=CN1C1CC1", "note": "(stereo unspecified)", "activity change, negative = inhibition": -0.86},
      {"smiles": "CCCCCCCC1=Cc2ccc(F)cc2C(C(C(=O)OC)C(=O)OC)N1C(=O)OC", "note": "(stereo unspecified)", "Potency": "inactive"},
      {"smiles": "C=C(C)C1CC23C(=O)[C@]4(C(=O)c5ccccc5)C[C@@]5(C)CCC(CC2C1(C)C)(C4=O)[C@@]35OC", "note": "(stereo partly specified)", "activity change, negative = inhibition": 6.95},
      {"smiles": "CCC=C1C(=O)[C@]2(C(=O)c3ccccc3)C[C@H]3CCC(CCC)(C2=O)[C@@]13OC", "activity change, negative = inhibition": -8.75},
      {"smiles": "CC1=CC[C@@H](COc2ccccc2)O[C@@]2(C1)C(=O)Nc1ccccc12", "activity change, negative = inhibition": -3.08},
      {"smiles": "COC1=C(C(=O)c2ccccc2)C(=O)[C@@]2(CC=C(C)C)CC(C#N)C[C@@]1(CC=C(C)C)C2=O", "note": "(stereo partly specified)", "activity change, negative = inhibition": -1.33},
      {"smiles": "COC1=C[C@H](C(=O)N2CCCC2)[C@H](C)[C@@H](c2ccccc2)CC1=O", "activity change, negative = inhibition": 12.9},
      {"smiles": "CCOC(=O)CCN1C(=O)[C@@H]2[C@H]3[C@H](O)[C@H](O)CC(=NNC(=O)OCc4ccccc4)[C@@H]3CC[C@H]2C1=O", "activity change, negative = inhibition": 8.82},
      {"smiles": "C=CCN1c2ccccc2[C@]23CCC(=O)N(CCc4ccccn4)C2=NC(C(=O)OC)=C(C(=O)OC)[C@H]13", "activity change, negative = inhibition": -16.6},
      {"smiles": "C[C@H](NC(=O)N1CCc2nc(-c3ccccc3)c3c(c2C1)CO[C@@H](C)C3)c1ccccc1", "activity change, negative = inhibition": 12.2},
      {"smiles": "CC12C=C(C=Cc3ccc(C(F)(F)F)cc3)C(C)(C1)C(c1ccc(C(F)(F)F)cc1)CC2=O", "note": "(stereo unspecified)", "activity change, negative = inhibition": 1.14},
      {"smiles": "O=S(=O)(CCc1ccccc1)c1nnnn1C1CCCCC1", "activity change, negative = inhibition": -4.3},
      {"smiles": "COc1ccc(COC(=O)NN=C2C[C@@H](O)[C@@H](O)[C@@H]3[C@H]4C(=O)N(c5cccc(Oc6ccccc6)c5)C(=O)[C@@H]4CC[C@H]23)cc1", "activity change, negative = inhibition": 2.23},
      {"smiles": "CC(=O)c1ccc(OCc2ccccc2)c(C)c1O", "activity change, negative = inhibition": 0.438},
      {"smiles": "C=CCCCC=C(C)[C@H](OCc1ccc(OC)cc1)[C@H](CCC=C(C)C(N)=O)OC", "activity change, negative = inhibition": 2.71},
      {"smiles": "COc1cc(C(CC2=C(c3ccccc3)Cc3ccccc32)NC(=O)C(F)(F)F)cc(OC)c1OC", "note": "(stereo unspecified)", "activity change, negative = inhibition": -5.13},
      {"smiles": "CCCCCCCC1=Cc2ccccc2C(CC(=O)c2ccccc2)N1C(=O)OC", "note": "(stereo unspecified)", "activity change, negative = inhibition": -0.708},
      {"smiles": "Cc1ccccc1Nc1oc(-c2ccccc2)nc1C=Cc1ccccc1", "activity change, negative = inhibition": 5.59},
      {"smiles": "COc1ccc2c(c1)[C@H](C=Cc1ccccc1)[C@@H]([C@H](O)CO)O2", "activity change, negative = inhibition": -1.16},
      {"smiles": "COC(=O)CCCC1=CC2=C(c3ccccc3)C(=O)C(C)(OC(=O)C3CCCC3)C(=O)C2=CN1Cc1ccco1", "note": "(stereo unspecified)", "activity change, negative = inhibition": -3.01},
      {"smiles": "CCCCCCCC1Cc2ccccc2C(C(C(=O)OC)C(=O)OC)N1C(=O)OC", "note": "(stereo unspecified)", "Potency": "inactive"},
      {"smiles": "CC(CCN1CCCc2nc(C)c(C)cc21)=NOC[C@@H](C)[C@H](OCc1ccccc1)C(C)C", "activity change, negative = inhibition": -0.636}
    ]}
  ]
}
